Drawing on PubChem BioAssay (NCATS), this text covers Potency for 39 compounds.

Values without a mark were called inactive. No rule for the calls is given here.
Potency is read from the fitted curve at half-maximal effect.

For this experiment, the system named is HIV-1 nucleocapsid protein NCp7 (binding to TG oligonucleotide). Description: HIV Nucleocapsid (AID 346).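 Also: potency is for inhibitors that block NC binding and lower polarization.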 Particulars: HIV-1 NC / fluorescein-TGTGTGTG probe, fluorescence polarization. An outline of the steps: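 Reagents dispensed (10 nM TG4xF, 100 nM HIV-1 NC), plates spun, compounds pin-transferred, then incubated 1 hr at room temperature before FP imaging. Buffer: Hepes pH 7.5, 250mM NaCl, 1uM ZnCl2, 100 uM TCEP, 5 mM 2-mercaptoethanol.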
On the technique in general: Polarisation of emitted light reports the rotation of a fluorescent probe.
`COc1cccc(-c2nc(NC3CC3)c3ccccc3n2)c1`: the Potency is more than 20 µM. With `O=C(Nc1cccc(F)c1)N1CC2(CCN(C(=O)c3cnccn3)CC2)C1` the figure was more than 20 µM; with `O=C(c1ccncc1)N1CCC2(CC1)CN(c1ccc(-c3ccccc3)cc1)C2`, more than 20 µM. The value for `COc1ccc(CNc2cc(-c3ccccc3CN(C)C)ncn2)c(OC)c1` was more than 20 µM; that for `O=C(Nc1cccc(F)c1)N1CCC2(CC1)CCN(C(=O)c1csnn1)CC2` was more than 20 µM.

In the case of `COc1cccc(-c2ccc3ncnc(N4CCOCC4)c3c2)c1`, the Potency was more than 20 µM. As for `O=C(c1cnccn1)N1CCC2(CC1)CN(c1ccncc1)C2`, the Potency is more than 20 µM. With `N#CCCn1c(=O)c(-c2cccs2)nc2cnc(Oc3ccccc3)nc21` the figure was more than 20 µM; with `Cc1nc2cnc(N(C)C)nc2n(Cc2ccc(F)cc2)c1=O`, more than 20 µM. With `COc1ccccc1-c1nccc(NCc2cnc(C)cn2)n1` the figure was more than 20 µM; with `O=c1c(-c2ccc(Cl)cc2)nc2cnc(N3CCOCC3)nc2n1Cc1ccc(F)cc1`, more than 20 µM.

For `Cn1c(=O)c(CCc2ccccc2)nc2cncnc21`, the Potency is more than 20 µM. The value for `COc1ncc2nc(CCc3ccccc3)c(=O)n(CCc3ccccc3)c2n1` was more than 20 µM; that for `O=S(=O)(c1ccccc1)N1CCC2(CC1)CN(c1ncccn1)C2` was more than 20 µM; that for `COc1cccc(-c2cc(NCc3cccs3)ncn2)c1` was more than 20 µM.

With `COc1ccccc1-c1cncnc1Nc1ccccc1`, the Potency is more than 20 µM.

With `O=C(c1csnn1)N1CCC[C@@]2(CCN(c3ccccc3)C2)C1`, the Potency was more than 20 µM.

In the case of `COc1cccc(Nc2ncc3nc(-c4ccc(F)cc4)c(=O)n(CCC#N)c3n2)c1`, the Potency is more than 4 µM. The value for `CC(=O)NCCNc1ccnc(-c2ccccc2C(F)(F)F)n1` was more than 20 µM. The value for `COc1ccc2[nH]cc(CCNc3ncncc3-c3c(C)noc3C)c2c1` was more than 20 µM; that for `CN1CCN(c2ncc3ncc(=O)n(CCC#N)c3n2)CC1` was more than 20 µM; that for `Cc1cccc(CNc2ncncc2-c2cccnc2)c1` was more than 20 µM. The value for `CC(C)CN1CC[C@@]2(CCCN(S(=O)(=O)c3ccccc3)C2)C1` was more than 20 µM; that for `COc1ccc(-c2nc3cnc(N(C)C)nc3n(Cc3cccs3)c2=O)cc1` was more than 20 µM. Turning to `CN(C)c1ncc2nc(-c3ccccc3)c(=O)n(Cc3cccs3)c2n1`, the Potency was more than 20 µM. Consider `O=c1c(-c2ccc(Cl)cc2)nc2cncnc2n1Cc1ccc(F)cc1`, for which the Potency is more than 20 µM. The value for `Cc1ccccc1-c1nc(Nc2ccncc2)c2ccccc2n1` was more than 20 µM. The value for `CN(C)c1ncc2ncc(=O)n(Cc3ccc(F)cc3)c2n1` was more than 20 µM; that for `COc1ccccc1CN1CCCC2(CCNCC2)C1` was more than 4 µM; that for `c1ccc(-c2ccc(N3CC[C@@]4(CCCNC4)C3)cc2)cc1` was more than 20 µM. The value for `COc1ncc2nc(-c3ccccc3)c(=O)n(C3CC3)c2n1` was more than 20 µM. For `O=C(c1csnn1)N1CCC2(CC1)CCN(c1ccccn1)CC2`, the Potency is more than 20 µM. With `c1ncc(-c2ccc3c(c2)OCO3)c(NCCc2cnc[nH]2)n1`, the Potency was more than 20 µM. Consider `Cc1ccccc1-c1cc(NCc2ccccc2)ncn1`, for which the Potency was more than 20 µM.

With `COc1ccc(CNc2nc(-c3cccc(C#N)c3)nc3ccccc23)c(OC)c1`, the Potency was more than 20 µM. The value for `O=c1c(-c2ccccc2)nc2cncnc2n1C1CC1` was more than 20 µM; that for `CN(C)c1ncc2nc(-c3ccccc3)c(=O)n(C)c2n1` was more than 20 µM. The value for `CCNc1ncc2nc(CCc3ccccc3)c(=O)n(-c3ccc(OC)cc3)c2n1` was more than 20 µM.

As to `COc1ccc(C(=O)N2CCC[C@@]3(CCN(c4ccccn4)C3)C2)cc1`, the Potency was more than 20 µM.
